The values below come from PubChem BioAssay AID431 (Sanford-Burnham Center for Chemical Genomics, 2006).

Each structure is given as a SMILES string. The whole screen tested about 63,000 compounds, of which about 1,100 (1.7%) were called active. For the sample, actives were picked, then their nearest neighbours and some compounds at random. Entries with a potency or affinity are not part of this list. Unmarked numbers belong to inactive results.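 How the source made its calls: active means compounds whose percent cytotoxicity in the single-dose primary screen, scaled between solvent and toxic-drug controls, exceeds 50; inactive means the rest.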

This assay in a line: cytotoxicity in KRAS-transformed pancreatic duct cells, primary screen, cell-based, fluorescence, HTS (AID 431).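 Further: 0% = DMSO solvent wells and 100% = doxorubicin-treated wells.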 Particulars: HPDE-C7K KRASV12 cells, Alamar Blue viability, 48 h; at 10 µM; stronger effect = higher value. For orientation: Resazurin is reduced to fluorescent resorufin, in cell work by metabolically active cells.
With `CCOc1ccc(C(=O)N2CCc3cc(OC)c(OC)cc3C2)cc1OCC`, the cytotoxicity was 45.5%.

For the molecule `CCOC(=O)C1=C(C)NC(SCc2cc(=O)[nH][nH]2)=C(C#N)C1c1cccs1` (configuration not stated), the cytotoxicity is 41.8%.

Take `COc1ccc(Nc2nc(OC)nc(N3CCN(c4ccc(OC)cc4)CC3)n2)cc1`: the cytotoxicity is 8.4%.

Regarding `O=C(CC1CCCCC1)c1c(O)c2ccccc2oc1=O`, the cytotoxicity was 59.2% (active).

With `CCCCN(CC)S(=O)(=O)c1ccc(C(=O)Nc2nnc(CSC)o2)cc1`, the cytotoxicity is 8.9%.

For the molecule `COc1ccc(OC)c(S(=O)(=O)NCc2cccnc2)c1`, the cytotoxicity is -4.2%.

`Cc1cccn2c(=O)c3cc(C(=O)N4CCN(c5ccccc5)CC4)n(C)c3nc12`: the cytotoxicity is -5.9%.

Consider `CCOC(=O)c1c2n(c3ccc(O)cc13)CCCCC2`, for which the cytotoxicity is 2.9%.

In the case of `O=C1CC(c2ccco2)CC2=C1C1c3ccccc3C(=O)N1c1ccccc1N2` (configuration not stated), the cytotoxicity is 51.6% (active).

Consider `O=S1(=O)CCC(NCC2CCCO2)C1` (configuration not stated), for which the cytotoxicity was 6.3%.

As to `Cc1ccc2c(CC(=O)NCc3ccco3)coc2c1C`, the cytotoxicity is 73.2% (active).

With `CC(C)N=c1cc2n(-c3ccc(Cl)cc3)c3ccccc3nc-2cc1Nc1ccc(Cl)cc1`, the cytotoxicity was 68.8% (active).

`NC(=O)CN1C(=O)C(O)(CC(=O)c2ccccc2O)c2ccccc21` (configuration not stated): the cytotoxicity was -20.7%.

Consider `Cc1ccc(NC(=O)c2ccco2)c(NC(=O)c2cccs2)c1`, for which the cytotoxicity was -4.8%.

As to `Cc1cc(C)n2cc(CSc3nnnn3-c3ccccc3C)nc2n1`, the cytotoxicity was -17.4%.

Consider `O=C(Cn1cnc2c(nnn2Cc2ccc(Cl)cc2)c1=O)NCC1CCCO1` (configuration not stated), for which the cytotoxicity was -3.4%.

Regarding `Cc1ccc(-c2cc(-c3ccccc3)c(C#N)c(N)n2)o1`, the cytotoxicity is 10.2%.

Take `O=C(Nc1ccccc1F)C1CCCN(S(=O)(=O)c2cccc3cccnc23)C1` (configuration not stated): the cytotoxicity is 7%.

`Cc1cc(OCCOCCN(C)CCO)cc(C)c1Cl`: the cytotoxicity was 16.8%.

For `Cc1[nH]c(=O)[nH]c1CN1CCCCC1`, the cytotoxicity is -10.3%.

For `O=C(O)c1ccc2c3c(ncnc13)-c1ccccc1C2=O`, the cytotoxicity was 75.9% (active).

As to `CCc1nc(OCCN(CC)CC)c2oc3ccccc3c2n1`, the cytotoxicity is 15.9%.

On to `Cc1cc(NC(=O)c2cc(-c3ccncc3)nc3c(C)cccc23)no1`, for which the cytotoxicity is 68.1% (active).

In the case of `Clc1ccccc1-c1nnc2sc(-c3ccncc3)nn12`, the cytotoxicity was 3.4%.

As to `O=C(CSc1nnc(-c2cc3ccccc3cc2O)n1Cc1ccco1)c1ccc(F)cc1`, the cytotoxicity is 13.1%.

With `CCSc1nc2c(c(=O)[nH]c(=O)n2C)n1CC(O)COc1ccccc1C` (configuration not stated), the cytotoxicity is -11.9%.

`Cc1ccc(N2CCN(c3ccc(C)cc3)C2c2ccncc2)cc1`: the cytotoxicity is -25.3%.

As for `CC(C)OC(=O)CSc1nc(N)c(C#N)c(-c2cccs2)c1C#N`, the cytotoxicity is 5%.

Consider `O=C(CSc1ncn(-c2ccccc2)n1)Nc1nc2ccccc2s1`, for which the cytotoxicity was -3.6%.

Regarding `COC(=O)C1=C(C)n2nnnc2NC1c1ccc(Cl)cc1` (configuration not stated), the cytotoxicity was 69.3% (active).

Regarding `OC(COc1ccc(Cl)cc1)CN1C2=NCCCN2c2ccccc21` (configuration not stated), the cytotoxicity is 6.4%.

For `COc1cc2c(cc1OC)C(C)N(C(=O)Cn1ncc3c1-c1ccccc1OC3)CC2` (configuration not stated), the cytotoxicity was -1.4%.

As for `CCOC(=O)c1nnn(-c2nonc2N)c1COc1ccccc1`, the cytotoxicity was -16.7%.

As to `Cc1cc(C)c2[nH]c(=O)c(CN(Cc3ccco3)C(=O)C3CCCO3)cc2c1` (configuration not stated), the cytotoxicity was -35.5%.

For the molecule `O=C(COC(=O)CCC1CCCC1)Nc1ccc(Cl)cn1`, the cytotoxicity was -7.1%.

For `O=C(Nc1ccc(CN2CCCCC2)cc1)c1ccc(Br)o1`, the cytotoxicity was -24.8%.

In the case of `O=C(Nc1ccc2c(c1)OCO2)c1cc2n(n1)C(C(F)(F)F)CC(c1ccccc1)N2` (configuration not stated), the cytotoxicity was 72.7% (active).

As for `CN1CCN(C(c2cccnc2)c2ccc3cccnc3c2O)CC1` (configuration not stated), the cytotoxicity was -15.1%.

For the molecule `Cc1ccc(C(=O)NCCNC(=O)CN2CCCC2)cc1`, the cytotoxicity is -4.9%.

As for `COc1ccc(-c2n[nH]c(C)c2-c2cnn(-c3ccccc3)c2)c(O)c1`, the cytotoxicity was 29.6%.

With `CC1CCN(c2nnc(N3CCC(C)CC3)c3ccccc23)CC1`, the cytotoxicity is -2.9%.

With `CCc1c(C)c(C#N)c2nc3ccccc3n2c1N(C)C`, the cytotoxicity is 10.9%.

With `Cc1cc(C(=O)CSc2nnc(NCc3ccccc3)s2)c(C)n1C`, the cytotoxicity is 65.2% (active).

For `COc1ccc2cc(CN(Cc3ccco3)C(c3nnnn3C3CCCCC3)C(C)C)c(=O)[nH]c2c1` (configuration not stated), the cytotoxicity was 1.3%.

As for `COc1ccc(C2=Nn3c(nnc3-c3ccccc3)SC2)cc1OC`, the cytotoxicity was 0.4%.

In the case of `O=C(Nc1ccccc1C(F)(F)F)N1CCN(c2ccc3nnc(-c4ccc(F)cc4)n3n2)CC1`, the cytotoxicity is 1.9%.

`O=C(Nc1ccccc1C(=O)N1CCOCC1)c1ccco1`: the cytotoxicity was 3.4%.

In the case of `O=C(O)c1cccc(S(=O)(=O)Nc2ccc3oc(=O)sc3c2)c1`, the cytotoxicity was 6.5%.

`COc1cc(OC)cc(C(=O)NCc2n[nH]c(=S)n2-c2ccccc2)c1`: the cytotoxicity was -3.1%.

Turning to `CCn1c2ccccc2c2cc(/C=N/n3cnnc3)ccc21`, the cytotoxicity was 16.2%.

`CCC(C)(C)NC(=O)C(c1cccn1C)N(C(=O)Cn1nnc2ccccc21)c1ccc(OC)cc1` (configuration not stated): the cytotoxicity was 41.6%.

For the molecule `c1coc(-c2nc3nc4ccccc4n3nc2-c2ccco2)c1`, the cytotoxicity is 67.4% (active).

Consider `COc1ccc(C(=O)Nc2nc(-c3cccs3)cs2)cc1`, for which the cytotoxicity was 38%.

Take `Oc1ccccc1-c1cc(C(F)(F)C(F)F)[nH]n1`: the cytotoxicity was -5.1%.

As to `CC1=Nn2c(nnc2-c2n[nH]c3c2CCC3)SC1`, the cytotoxicity is -0.7%.

As for `Cn1c(NCCCN2CCOCC2)nc2c1c(=O)n(Cc1ccc(Cl)cc1)c(=O)n2C`, the cytotoxicity is 28.8%.

On to `COc1ccccc1-c1nnc(Nc2nc3c(OC)cccc3s2)o1`, for which the cytotoxicity is 56.1% (active).

In the case of `CC(=O)c1sc(NC(=O)C2(F)C(F)(F)C(F)(F)C(F)(F)C(F)(F)C2(F)F)nc1C`, the cytotoxicity is 51% (active).

For the molecule `Cc1ccc2nc(-c3ccccn3)cc(C(=O)N3CCN(c4ncccn4)CC3)c2c1`, the cytotoxicity was 13.2%.

Consider `CC(C)OC(=O)CSc1nnc(-c2ccc(Cl)cc2Cl)n1N`, for which the cytotoxicity was -9.9%.

On to `CCSc1nnc(-c2ccc(S(=O)(=O)N3CCOCC3)cc2)n1CC1CCCO1` (configuration not stated), for which the cytotoxicity is 14%.

On to `O=C(O)CCCNS(=O)(=O)c1cccs1`, for which the cytotoxicity is 8%.
